Measured values: the supplement of paper PMC9135407
“And” between values parts separate entries of the source, which are not always exact repeats. Identical values can stand only once. Counter-ions that a name gives are not always drawn. About 620 (11%) of roughly 5,800 compounds showed activity. Shown is part of a subset that was picked to be rich in actives. A number with no mark means an inactive call.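 How the source made its calls: active = score above a cut-off or among the top three wells of a plate; in these data no inactive exceeds 0.85.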

System: primary human hepatic stellate cells (donor 1)
Assay: scaled lipid accumulation score (0 = DMSO-like, 1 = nortriptyline-like); higher = stronger HSC inactivation (lipid re-accumulation), active = hit call of the paper
Details: 48 h
Method: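 Primary lipid accumulation screen in primary human hepatic stellate cell myofibroblasts (donor 1, passage 8) in 384-well plates. 100 nL of library compound was pin-transferred into 30 µL medium in duplicate, and cells were treated for 48 h. The 'Scaled' score combines distance from plate baseline, toxicity and reproducibility penalties, and is normalised to nortriptyline (positive) and DMSO (negative) controls on each plate. A hit is defined as scaled >0.85 or among the top 3 wells per plate.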

[1] = library stock concentration: 10 mM
[2] = library stock concentration: 1 mM
[3] = library stock concentration: 3.33 mM

SMILES: CC(=O)N(CC(O)CO)c1c(I)c(C(=O)NCCO)c(I)c(C(=O)NCC(O)CO)c1I (stereo not given)
- scaled lipid accumulation score [1]: ≤ 0

SMILES: O=C(OC[C@@H]1O[C@H]1c1ccccc1)Oc1ccc([N+](=O)[O-])cc1
- scaled lipid accumulation score [2]: ≤ 0

SMILES: CCCCC[C@H](O)/C=C/[C@@H]1[C@@H](CC(=O)CCCCC(=O)O)[C@@H](O)C[C@H]1O [6-Keto-prostaglandin F1a]
- scaled lipid accumulation score [2]: ≤ -0.021

SMILES: CCCCC[C@H](O)/C=C/[C@@H]1[C@@H](CC(=O)CCCCC(=O)O)[C@@H](O)C[C@H]1O [6-keto Prostaglandin F1.alpha.]
- scaled lipid accumulation score [2]: ≤ 0

SMILES: COc1c/c(=C2\C=c3ccccc3=N2)[nH]/c1=C\c1[nH]c(C)cc1C [Obatoclax Mesylate (GX15-070)]
- scaled lipid accumulation score [3]: 0.602
- scaled lipid accumulation score [1]: 0.617

SMILES: CNCCc1c[nH]c(CCC(c2ccccc2)c2ccccc2)n1.O=C(O)C(=O)O.O=C(O)C(=O)O [N-Methylhistaprodifen dioxalate salt]
- scaled lipid accumulation score [1]: 1.02 (active)

SMILES: CNCCc1ccccn1 [Betahistine mesylate]
- scaled lipid accumulation score: 0.122

SMILES: CNCCc1ccccn1 [Betahistine hydrochloride]
- scaled lipid accumulation score (library stock concentration: 9.6 mM): ≤ 0

SMILES: CC(NCCC(c1ccccc1)c1ccccc1)c1ccccc1 (stereo not given) [Fendiline hydrochloride]
- scaled lipid accumulation score: 0.144
- scaled lipid accumulation score [1]: 0.431

SMILES: CNCCc1ccccn1 [Betahistine 2HCl]
- scaled lipid accumulation score [3]: ≤ 0
- scaled lipid accumulation score [1]: ≤ -0.001

SMILES: CCCc1nc(C)c2c(=O)nc(-c3cc(S(=O)(=O)N4CCN(CC)CC4)ccc3OCC)[nH]n12 [Vardenafil HCl Trihydrate]
- scaled lipid accumulation score [3]: ≤ 0
- scaled lipid accumulation score [1]: 0.473

SMILES: CCCc1nc(C)c2c(=O)nc(-c3cc(S(=O)(=O)N4CCN(CC)CC4)ccc3OCC)[nH]n12
- scaled lipid accumulation score [1]: ≤ 0

SMILES: COc1cc2ncnc(-n3nc(-c4ccccn4)nc3N)c2cc1OC
- scaled lipid accumulation score (library stock concentration: 80 uM): ≤ 0
- scaled lipid accumulation score (library stock concentration: 400 uM): 0.052
- scaled lipid accumulation score (library stock concentration: 2 mM): 0.101
- scaled lipid accumulation score [1]: 0.046

SMILES: N[C@H]1C(O)O[C@H](CO)[C@@H](O)[C@@H]1O (stereo not given in full) [Glucosamine hydrochloride]
- scaled lipid accumulation score (library stock concentration: 9.3 mM): ≤ -0.001
- scaled lipid accumulation score [1]: 0.034

SMILES: CCCCCC=CCC=CCC=CCC=CCCCCCC(=O)O [Adrenic acid (22:4, n-6)]
- scaled lipid accumulation score [2]: ≤ -0.01

SMILES: CCN(CC)CCOc1ccc(/C(=C(/Cl)c2ccccc2)c2ccccc2)cc1.O=C(O)CC(O)(CC(=O)O)C(=O)O [Clomiphene citrate (Z,E)]
- scaled lipid accumulation score: 0.946 (active)

SMILES: CCN(CC)CCOc1ccc(C(=C(Cl)c2ccccc2)c2ccccc2)cc1 [Clomifene citrate]
- scaled lipid accumulation score [3]: 0.72

SMILES: CCN(CC)CCOc1ccc(C(=C(Cl)c2ccccc2)c2ccccc2)cc1.O=C(O)CC(O)(CC(=O)O)C(=O)O [Clomid]
- scaled lipid accumulation score [1]: 0.963 (active)

SMILES: CCN(CC)CCOCCOC(=O)C1(c2ccccc2)CCCC1 [Carbetapentane citrate]
- scaled lipid accumulation score: 0.595
- scaled lipid accumulation score [1]: 0.72 and 0.014 and 0.411

SMILES: CCN(CC)CCOCCOC(=O)C1(c2ccccc2)CCCC1 [Pentoxyverine Citrate]
- scaled lipid accumulation score [3]: ≤ 0
- scaled lipid accumulation score [1]: 0.424

SMILES: CCN(CC)CCOc1ccc(C(=C(Cl)c2ccccc2)c2ccccc2)cc1.O=C(O)CC(O)(CC(=O)O)C(=O)O [Clomifene citrate]
- scaled lipid accumulation score [1]: 1.12 (active)

SMILES: CCCC(C(=O)OCCN(CC)CC)(c1ccccc1)c1ccccc1 [SKF-525A hydrochloride]
- scaled lipid accumulation score [1]: 0.355

SMILES: CCN(CC)CCOc1ccc(C(=C(Cl)c2ccccc2)c2ccccc2)cc1 [Clomiphene citrate]
- scaled lipid accumulation score (library stock concentration: 4.9 mM): 0.705
- scaled lipid accumulation score [1]: ≤ 0

SMILES: CCN(CC)CCOC(=O)c1ccc(N)cc1 [Procaine HCl]
- scaled lipid accumulation score [3]: ≤ 0
- scaled lipid accumulation score [1]: ≤ -0.001

SMILES: CCN(CC)CCOCCOC(=O)C(CC)(CC)c1ccccc1.O=C(O)CC(O)(CC(=O)O)C(=O)O
- scaled lipid accumulation score [1]: 0.866 (active)

SMILES: COc1ccc(C(Cl)=C(c2ccc(OC)cc2)c2ccc(OC)cc2)cc1 [Chlorotrianisene]
- scaled lipid accumulation score: ≤ 0
- scaled lipid accumulation score (library stock concentration: 5.3 mM): 0.022
- scaled lipid accumulation score [1]: ≤ 0

SMILES: CCCC(C(=O)OCCN(CC)CC)(c1ccccc1)c1ccccc1 [Proadifen hydrochloride]
- scaled lipid accumulation score: 0.228
- scaled lipid accumulation score (library stock concentration: 5.1 mM): 0.536
- scaled lipid accumulation score [1]: 0.511

SMILES: CCN(CC)CCOC(=O)c1ccc(N)cc1 [Procaine hydrochloride]
- scaled lipid accumulation score: 0.256
- scaled lipid accumulation score (library stock concentration: 7.3 mM): ≤ 0
- scaled lipid accumulation score [1]: ≤ 0

SMILES: CC(C)[C@H]1c2ccc(F)cc2CC[C@@]1(CCN(C)CCCc1nc2ccccc2[nH]1)OC(=O)C1CC1 [NNC 55-0396 dihydrochloride]
- scaled lipid accumulation score [1]: 0.432

SMILES: CC(C)[C@H]1c2ccc(F)cc2CC[C@@]1(CCN(C)CCCc1nc2ccccc2[nH]1)OC(=O)C1CC1
- scaled lipid accumulation score [1]: ≤ -0.055

SMILES: COc1ccc(-c2nc3cc(F)ccc3s2)cc1OC
- scaled lipid accumulation score [2]: ≤ 0

SMILES: C=C1C[C@]23C[C@@]1(O)CC[C@H]2[C@@]12C=C[C@H](O)[C@@](C)(C(=O)O1)[C@H]2[C@@H]3C(=O)O [Gibberellic acid]
- scaled lipid accumulation score: ≤ 0

SMILES: Cc1cc(I)ccc1Nc1c(C(=O)NOCC2CC2)cc(F)c(F)c1F
- scaled lipid accumulation score [1]: ≤ -0.001

SMILES: CCc1cc2c(c(CC)n1)CCC(=O)N2Cc1ccc(-c2ccccc2-c2nn[nH]n2)cc1 [ZD 7155 hydrochloride]
- scaled lipid accumulation score [1]: 0.009

SMILES: CCCCCCCCCCCCCCC[C@@H](O)[C@H](CO)NC(=O)CCCCCCC [C8 Dihydroceramide]
- scaled lipid accumulation score [2]: ≤ -0.021

SMILES: CCN(CC)CCOC(=O)C(c1ccccc1)c1ccccc1 [Adiphenine hydrochloride]
- scaled lipid accumulation score: ≤ 0
- scaled lipid accumulation score (library stock concentration: 5.7 mM): 0.005
- scaled lipid accumulation score [1]: 0.111

SMILES: CN(CCCOc1ccc(Cc2ccccc2)cc1)CCC(=O)O
- scaled lipid accumulation score [1]: ≤ 0

SMILES: CCN(CC)CCOc1ccc(Cc2ccccc2)cc1.O=C(O)/C=C/C(=O)O [DPPE fumarate]
- scaled lipid accumulation score [1]: 0.879 (active)

SMILES: CCN(CC)CCOC(=O)C(c1ccccc1)c1ccccc1 [Adiphenine HCl]
- scaled lipid accumulation score [3]: ≤ 0
- scaled lipid accumulation score [1]: ≤ 0
